Assays:
[1] = biological target: T1, 3-phosphoinositide-dependent protein kinase 1 (Homo sapiens) (UniProt O15530); conditions: at 0.1 µM;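 further: values are mean inhibition of PDK1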
T1 sequence (whole entry): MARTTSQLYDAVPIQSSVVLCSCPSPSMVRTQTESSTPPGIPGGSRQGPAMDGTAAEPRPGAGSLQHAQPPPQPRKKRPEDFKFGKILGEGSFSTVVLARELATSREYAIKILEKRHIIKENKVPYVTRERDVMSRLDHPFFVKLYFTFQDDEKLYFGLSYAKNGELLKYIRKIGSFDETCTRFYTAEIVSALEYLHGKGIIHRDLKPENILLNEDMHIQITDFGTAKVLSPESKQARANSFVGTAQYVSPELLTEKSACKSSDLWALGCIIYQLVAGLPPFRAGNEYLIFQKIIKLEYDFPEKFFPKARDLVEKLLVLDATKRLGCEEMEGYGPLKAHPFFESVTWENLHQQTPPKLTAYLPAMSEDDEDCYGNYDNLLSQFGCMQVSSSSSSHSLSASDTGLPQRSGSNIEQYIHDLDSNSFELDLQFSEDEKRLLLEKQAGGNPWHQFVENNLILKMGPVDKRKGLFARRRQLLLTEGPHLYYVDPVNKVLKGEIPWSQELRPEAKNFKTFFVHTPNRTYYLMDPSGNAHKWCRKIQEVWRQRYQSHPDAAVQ

[2] = biological target: cAMP-dependent protein kinase catalytic subunit alpha (Homo sapiens) (UniProt P17612); conditions: at 0.1 µM
[3] = biological target: cAMP-dependent protein kinase catalytic subunit alpha (Homo sapiens) (UniProt P17612); conditions: at 1 µM
[4] = biological target: Protein kinase C alpha type (Homo sapiens) (UniProt P17252); conditions: at 0.1 µM
[5] = biological target: Protein kinase C alpha type (Homo sapiens) (UniProt P17252); conditions: at 1 µM
[6] = biological target: Protein kinase C beta type (Homo sapiens) (UniProt P05771); conditions: at 0.1 µM
[7] = biological target: Protein kinase C beta type (Homo sapiens) (UniProt P05771); conditions: at 1 µM
[8] = biological target: Protein kinase C eta type (Homo sapiens) (UniProt P24723); conditions: at 0.1 µM
[9] = biological target: Protein kinase C eta type (Homo sapiens) (UniProt P24723); conditions: at 1 µM
[10] = biological target: Protein kinase C gamma type (Homo sapiens) (UniProt P05129); conditions: at 0.1 µM;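 further: values are mean percent inhibition of PKC gamma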

Sequence of Protein kinase C beta type (Homo sapiens) (P05771 2-671 limits assumed): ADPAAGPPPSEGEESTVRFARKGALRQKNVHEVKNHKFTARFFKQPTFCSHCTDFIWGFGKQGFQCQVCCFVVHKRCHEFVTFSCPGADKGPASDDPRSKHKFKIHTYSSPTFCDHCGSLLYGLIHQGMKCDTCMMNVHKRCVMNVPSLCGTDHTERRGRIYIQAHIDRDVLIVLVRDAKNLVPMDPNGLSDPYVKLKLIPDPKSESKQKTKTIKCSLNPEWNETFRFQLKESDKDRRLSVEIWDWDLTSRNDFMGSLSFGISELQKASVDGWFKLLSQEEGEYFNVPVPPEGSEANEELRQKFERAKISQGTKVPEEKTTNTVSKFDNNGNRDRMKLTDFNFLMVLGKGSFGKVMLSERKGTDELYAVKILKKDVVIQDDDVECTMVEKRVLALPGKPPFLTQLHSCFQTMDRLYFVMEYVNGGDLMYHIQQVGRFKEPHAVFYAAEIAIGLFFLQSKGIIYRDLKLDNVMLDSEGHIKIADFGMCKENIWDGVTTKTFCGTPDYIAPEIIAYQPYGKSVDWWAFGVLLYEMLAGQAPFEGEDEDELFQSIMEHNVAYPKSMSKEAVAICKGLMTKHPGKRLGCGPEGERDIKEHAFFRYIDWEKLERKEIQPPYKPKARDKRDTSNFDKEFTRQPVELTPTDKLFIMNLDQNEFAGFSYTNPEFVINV
Sequence of Protein kinase C eta type (Homo sapiens) (P24723 whole entry): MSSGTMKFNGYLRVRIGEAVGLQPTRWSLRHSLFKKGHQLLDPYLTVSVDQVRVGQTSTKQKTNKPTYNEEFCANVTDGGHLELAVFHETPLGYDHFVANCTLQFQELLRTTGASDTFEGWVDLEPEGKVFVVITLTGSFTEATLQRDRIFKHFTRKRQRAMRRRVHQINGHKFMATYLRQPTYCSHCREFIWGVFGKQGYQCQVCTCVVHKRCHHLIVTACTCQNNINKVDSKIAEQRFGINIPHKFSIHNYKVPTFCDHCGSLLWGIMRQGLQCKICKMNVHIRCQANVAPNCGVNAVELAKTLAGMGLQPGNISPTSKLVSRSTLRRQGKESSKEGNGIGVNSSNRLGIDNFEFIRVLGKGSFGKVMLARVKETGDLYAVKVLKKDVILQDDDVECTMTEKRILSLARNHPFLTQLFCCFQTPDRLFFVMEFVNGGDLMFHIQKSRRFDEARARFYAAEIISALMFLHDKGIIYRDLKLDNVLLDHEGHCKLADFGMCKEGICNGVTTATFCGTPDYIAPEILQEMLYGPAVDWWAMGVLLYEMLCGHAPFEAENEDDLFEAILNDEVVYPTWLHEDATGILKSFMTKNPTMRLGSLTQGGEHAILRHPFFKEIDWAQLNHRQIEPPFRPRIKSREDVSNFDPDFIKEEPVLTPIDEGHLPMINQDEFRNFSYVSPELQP

Compound | inhibition [1] | inhibition [2] | inhibition [3] | inhibition [4] | inhibition [5] | inhibition [6] | inhibition [7] | inhibition [8] | inhibition [9] | inhibition [10]
COc1cc2ncn(-c3cc(O[C@@H](C)c4ccccc4Cl)c(C(N)=O)s3)c2cc1OC | 0.82% | 4.37% | 4.38% | 1.75% | 3.87% | 3.42% | 4.55% | 5.28% | 3.1% | 3.01%
COc1cc2c(cc1Nc1nc(N3CCc4ccccc43)c3cc[nH]c3n1)N(C(=O)CN(C)C)CC2 | 1.89% | 1.41% | 0.85% | 0.7% | 1.9% | 1.5% | 0.59% | 3.35% | -0.3% | 1.53%
O=C1NC(=O)C(c2cccc(Cl)c2)=C1Nc1ccc(O)c(Cl)c1 | 0.43% | 1.25% | 1.73% | 3.2% | 6.33% | 0.44% | 4.94% | 1.88% | 2.97% | -4.59%
COc1ccc2cc(-c3c(-c4ccncc4)nc(-c4ccc([S+](C)[O-])cc4)n3C)ccc2c1 (stereo not given) | 0.4% | 1.97% | 9.5% | 0.25% | 0.94% | 0.88% | 7.1% | 2.61% | -1.46% | 1.09%
CN1CCC(C(=O)Nc2n[nH]c3nnc(-c4ccccc4)cc23)CC1 | 0.14% | 2.6% | 1.51% | 0.67% | 1.72% | 1.03% | 1.27% | 4.63% | 5.6% | 2.25%
COc1cc2ncn(-c3cc(OCc4ccccc4C(F)(F)F)c(C(N)=O)s3)c2cc1OC | 0.58% | -1.97% | -1.35% | -3.16% | -2.48% | 0.23% | 0.89% | 5.48% | 5.95% | -1.78%
Nc1ncnc2occ(-c3ccc(NC(=O)Nc4cc(C(F)(F)F)cc(C(F)(F)F)c4)cc3)c12 | 1.59% | 0.91% | 0.7% | 0.06% | 0.45% | -0.8% | -1.24% | 1.47% | -0.03% | 3.16%
Nc1ncnc2occ(-c3ccc(NC(=O)Nc4cccc(C(F)(F)F)c4)cc3)c12 | -1.02% | 2.38% | 4.85% | 0.88% | 1.68% | 0.7% | 12.6% | 0.55% | 6.96% | -0.58%
NCc1ccc(-c2nc(-c3ccc(Cl)c(O)c3)c(-c3ccncc3)[nH]2)cc1 | 2.25% | 1.31% | 3.95% | 0.75% | 2.46% | 5.37% | 27.9% | 1.93% | 3.81% | 0.36%
Cc1nn(C)c2cc(N(C)c3ccnc(Nc4cccc(S(N)(=O)=O)c4)n3)ccc12 | 1.33% | 2.03% | 6.18% | 1% | 6.39% | 1.44% | 6% | 4.55% | 2.34% | 4.1%
Cn1cc(C=C2C(=O)Nc3cccnc32)c2ccccc21 | 0.63% | 0.99% | 1.46% | 1% | 1.29% | -0.06% | -1.44% | 2.86% | -0.57% | -1.77%
CS(=O)(=O)Nc1ccc(N/C=C2\C(=O)Nc3ccccc32)cc1 | 2.23% | -2% | 0.29% | -0.53% | 0.61% | -0.94% | -1.13% | -0.7% | -4.5% | -3.28%
CC1=C(C(=O)Nc2ccc3[nH]ncc3c2)C(c2ccc(F)cc2)NC(=O)N1 (stereo not given) | 0.63% | 3.81% | 30.4% | 0.69% | 0.39% | -0.65% | 1.36% | 3.55% | 10.8% | 0.38%
CCCN1CCC=C(c2ccc(Nc3nc(Nc4ccccc4C(N)=O)c4cc[nH]c4n3)c(C)c2)C1 | -0.1% | 2.92% | 2.79% | 0.33% | 6.13% | -0.14% | -0.64% | 5.56% | 4.73% | 3.41%
CNC(=O)c1cncc(/C=C/c2c(Cl)cccc2Cl)c1 | 0.01% | -1.08% | -1.47% | -3.64% | -2.28% | 0.07% | 0.23% | 3.81% | 5.49% | 0.61%
NS(=O)(=O)c1cccc(-c2ccc3c(NC(=O)C4CC4)n[nH]c3c2)c1 | -1.98% | -0.94% | 0.85% | -0.24% | 0.92% | -0.11% | 2.66% | -2.13% | -2.3% | -1.53%
CCn1c(-c2nonc2N)nc2c(C#CC(C)(C)O)nc(CN3CCCC3)cc21 | 0.46% | 8.62% | 44.9% | 2.29% | 6.77% | 3.02% | 14.2% | 19.5% | 67.3% | 3.19%

Compound | inhibition [1] | inhibition [2] | inhibition [3] | inhibition [4] | inhibition [5] | inhibition [6] | inhibition [7] | inhibition [8] | inhibition [9] | inhibition [10]
CCn1c(-c2nonc2N)nc2c(N3CCCC3)nccc21 | -1.76% | -0.34% | 1.34% | -0.23% | 0.84% | 0.38% | 13.4% | 1.82% | 11.2% | -1.48%
COc1ccc(-c2ccncc2)cc1C(N)=O | 1.13% | 2.54% | 3.05% | 1.07% | 1.9% | -0.74% | 0.96% | 3.72% | 6.14% | 2.34%
CS(=O)(=O)CCNCc1ccc(-c2ccc3ncnc(Nc4ccc(OCc5ccccc5)c(Cl)c4)c3c2)o1 | -0.51% | -0.81% | 1.12% | 0.09% | -0.42% | -1.09% | -2.64% | 1.32% | -1.74% | 1.29%
CCCN1CCC(Oc2cc(Nc3nc(Nc4cccc(F)c4C(N)=O)c4cc[nH]c4n3)c(OC)cc2Cl)CC1 | 1.74% | 9.14% | 9.18% | 0.7% | 11.2% | 0.29% | 1.21% | 2.42% | 1.59% | 2.93%
Cc1cccc(-c2n[nH]cc2-c2ccc3ncccc3n2)n1 | 1.02% | 1.12% | 1.28% | 0.19% | -0.46% | 0.17% | 0.39% | -0.08% | 2.61% | -0.61%
COc1cccc(-n2ncc3c(N/N=C/c4cccc(F)c4)ncnc32)c1 | 1.33% | -1.81% | -1.91% | -3.02% | -2.41% | 0.85% | 1.36% | 0.06% | 3.37% | 2.4%
CS(=O)(=O)CCN(CC#N)Cc1ccc(-c2ccc3ncnc(Nc4ccc(OCc5cccc(F)c5)c(Cl)c4)c3c2)o1 | 0.12% | -3.08% | -3.11% | -3.93% | -3.34% | -0.34% | -1.95% | 2.38% | 1.49% | -0.22%
COc1cc2ncn(-c3cc(O[C@H](C)c4ccccc4Cl)c(C(N)=O)s3)c2cc1OC | 2.16% | 2.29% | 1.54% | -0.04% | 0.09% | 3.14% | 5.95% | 4.41% | 4.05% | 3.01%
COC(=O)Nc1nc2cc(Oc3ccc(NC(=O)Nc4cccc(C(=O)O)c4)cc3)ccc2[nH]1 | 2.53% | -3.91% | 0.18% | -3.01% | -3.65% | 0.02% | 1.6% | -0.35% | 3.15% | 2.38%
CC(C)=Cc1cccc2c1/C(=N/Nc1ccc(S(N)(=O)=O)cc1)C(=O)N2 | 10.4% | 0.47% | 3.74% | 0.96% | 1.29% | 0.26% | 1.55% | 0.51% | 2.14% | 1.44%
CCn1c(-c2nonc2N)nc2cnc(Oc3cccc(NC(=O)c4ccc(OCCN5CCOCC5)cc4)c3)cc21 | 2.08% | 17.5% | 65.8% | 3.09% | 34.1% | 37.3% | 64.2% | 71.2% | 94.9% | 13.9%
CC(=O)Nc1cccc(C#Cc2cncnc2Nc2ccc(OCc3cccc(F)c3)c(Cl)c2)n1 | -0.76% | 2.4% | 4.87% | 1.1% | 0.59% | 5.03% | 8.84% | 0.65% | 3.65% | 2.74%
Fc1cccc(COc2ccc(Nc3ncnc4sc(-c5cccs5)cc34)cc2Cl)c1 | -0.7% | 1.34% | 1.04% | -0.17% | 0.09% | -0.52% | -0.08% | 1.43% | 1.98% | -0.34%
CCn1c(-c2nonc2N)nc2ccncc21 | 2.45% | 0.35% | 1.02% | 0.39% | 0.41% | -0.82% | 1.95% | 1.11% | 5.32% | -2.41%
[O-][S+]1CCN(Cc2ccc(-c3ccc4ncnc(Nc5ccc(OCc6ccccc6)c(F)c5)c4c3)o2)CC1 | 2.01% | 0.99% | 0.53% | 0.47% | 1.52% | -0.89% | -0.42% | 0.68% | 0.14% | -0.39%
Nc1nc(-c2ccc3c(c2)C(=Cc2cc(Br)c(O)c(Br)c2)C(=O)N3)cs1 | -1.98% | -0.95% | -0.7% | -0.01% | 1.51% | 0.67% | 0.52% | -1.62% | -1.96% | -2.56%
NS(=O)(=O)c1ccc(N/N=C2\C(=O)Nc3ccc(C(=O)NCCc4c[nH]cn4)cc32)cc1 | 14.2% | 2.18% | 7.07% | 1.52% | 5.32% | 1.16% | -0.4% | 5.07% | 2.38% | 0.92%
